SIAE primary – human SIAE inhibition, primary screen; Q9HAT2; SIAE FP-Rh probe binding, fluorescence polarization; inhibition, % at 9.66 µM; hit rate 0.69% among 370,000; AID 1053197;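 active = inhibition above a cutoff: mean of compounds within the control limits plus 3 SD of those, cut at about 17% in these data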
Target sequence (Q9HAT2 whole entry, looked up): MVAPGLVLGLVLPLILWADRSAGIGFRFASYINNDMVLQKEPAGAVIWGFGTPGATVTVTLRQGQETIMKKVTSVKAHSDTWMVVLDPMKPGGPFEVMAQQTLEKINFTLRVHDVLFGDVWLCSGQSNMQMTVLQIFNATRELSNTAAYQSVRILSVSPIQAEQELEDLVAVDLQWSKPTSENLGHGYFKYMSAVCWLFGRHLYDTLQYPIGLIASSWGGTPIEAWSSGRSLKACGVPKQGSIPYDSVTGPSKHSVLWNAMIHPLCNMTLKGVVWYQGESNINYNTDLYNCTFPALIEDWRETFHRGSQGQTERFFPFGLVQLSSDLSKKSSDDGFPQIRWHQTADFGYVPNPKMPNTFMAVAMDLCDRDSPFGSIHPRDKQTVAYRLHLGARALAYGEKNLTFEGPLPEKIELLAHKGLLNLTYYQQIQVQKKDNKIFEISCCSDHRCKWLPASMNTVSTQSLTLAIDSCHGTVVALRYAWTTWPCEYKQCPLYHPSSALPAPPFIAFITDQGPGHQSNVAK
PRMT1 FP inh – inhibitors of human PRMT1 | Q99873 | recombinant PRMT1, activity-based probe fluorescence polarization | inhibition, % at 2.79 µM | hit rate 1.3% among 370,000 | AID 652257;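 active = inhibition above about 21% made by adding two undisclosed values, limit read from the data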
PME-1 primary – blocks human protein phosphatase methylesterase 1; Q9Y570; recombinant PME-1, FP-Rh probe fluorescence polarization; hit rate 0.53% among 320,000; inhibition, % at 5.9 µM; AID 2130;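 active = inhibition above the campaign mean of all compounds plus 3 SD, cut at about 26% in these data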;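 note: competitive labeling of PME-1 active site by serine hydrolase directed probe; inhibitors block probe labeling so polarization falls and inhibition rises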
Fam108B inh – Fam108B inhibition, counter-screen for RBBP9 inhibitors. inhibition, % at 9.51 µM. hit rate 0.33% among 300,000. AID 1947. recombinant Fam108B, FP-Rh probe fluorescence polarization;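 active = inhibition above the screen mean inhibition plus 3 SD, computed separately per campaign, cut at about 18% in these data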;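 note: inhibitors lower polarization as less probe binds the enzyme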
TCR-CD3 inh – inhibitors of human TCR-CD3 interaction | TAMRA-labeled TCR probe fluorescence, biochemical | inhibition, % at 9.4 µM | hit rate 0.37% among 360,000 | AID 651800; in the data active = inhibition above about 19%;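 note: recombinant mutant TCR 2C K166C tagged with TAMRA read by polarization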
PAD4 FP inh – blocks human protein arginine deiminase 4; Q9UM07; recombinant PAD4, RCA probe fluorescence polarization; inhibition, % at 6.36 µM; hit rate 0.41% among 330,000;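 active = percent inhibition above a cutoff equal to the mean of all tested compounds plus 3 SD, cut at about 15% in these data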
PRMT1 confirm – PRMT1 (human) inhibition, FP confirmation; shares compounds with PRMT1 FP inh; recombinant His-PRMT1, activity-based probe fluorescence polarization; inhibition, % at 2.79 µM; hit rate 42% among 3,300;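 active = mean inhibition across replicates above the hit cutoff derived for the earlier primary screen, cut at about 22% in these data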
SIAE confirm – human SIAE inhibition, confirmation; shares compounds with SIAE primary; SIAE FP-Rh activity-based probe, fluorescence polarization; inhibition, % at 9.66 µM; hit rate 13% among 2,300;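 active = mean inhibition of the replicates above the hit cutoff set in the primary screen, cut at about 17% in these data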;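 note: inhibitors lower polarization as more probe stays unbound to SIAE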
Of the large screens only hits and unclear results are named; the others gave an inactive call (follow-up assays come after a bar, where shown); ! = repeats disagree. An excerpt weighted towards active compounds, which were near 2.6% of everything screened.

CCc1ccc(CCNC(=O)OCCCN2CCC3(CCC(c4ccccc4)CC3)C2=O)cc1 (centres undefined)	none (no result: PME-1 primary, Fam108B inh, TCR-CD3 inh, PAD4 FP inh)
Cc1ccc(/C=C/C(=O)Nc2ccc([N+](=O)[O-])cc2)o1	PRMT1 FP inh 41.6 | PRMT1 confirm inactive
Cc1occc1-c1nnc(SCC(=O)N2CCN(c3ncccn3)CC2)n1-c1ccccc1	none (no result: PME-1 primary, Fam108B inh, TCR-CD3 inh, PAD4 FP inh)
O=C(CNC(=O)c1ccccc1)Sc1ccccc1	PRMT1 FP inh 49 (no result: PME-1 primary, Fam108B inh, PAD4 FP inh) | PRMT1 confirm 76
CCc1ccc(OCC(=O)Nc2nnc(-c3ccco3)s2)cc1	PRMT1 FP inh 34 | PRMT1 confirm inactive
NCCSC1CC(=O)N(Cc2ccc(F)cc2)C1=O (centres undefined)	PRMT1 FP inh 27 | PRMT1 confirm inactive
CCN(Cc1ccccc1)c1ccc(/C=C(\C#N)c2ccccn2)cc1	PRMT1 FP inh 57 | PRMT1 confirm inactive
Cc1nc(N)sc1-c1csc(Nc2cccc(O)c2)n1	SIAE primary 17, PRMT1 FP inh 25 | PRMT1 confirm inactive | SIAE confirm inactive
C=CCn1c(SCC(=O)c2ccc(F)cc2)nnc1-c1ccc(F)cc1	none (no result: PME-1 primary, Fam108B inh, TCR-CD3 inh, PAD4 FP inh)
O=[N+]([O-])c1ccc(N/N=C/c2ccc(O)c(O)c2O)c(S(=O)(=O)N2CCOCC2)c1	SIAE primary 28, PRMT1 FP inh 35 (no result: PME-1 primary, Fam108B inh, PAD4 FP inh) | PRMT1 confirm 56 | SIAE confirm inactive
O=C(O)c1cc(-c2ccc(-c3ccc(F)cc3)o2)nc2ccccc12	PRMT1 FP inh 85.7 | PRMT1 confirm 27.4
CCOc1ncccc1C(=O)OCC(=O)Nc1cc(S(=O)(=O)N2CCOCC2)ccc1C	none
COc1ccc(NC(=O)CSc2nc(C)c3c(c2C#N)CCCC3)cc1	none
Cc1ccc(S(=O)(=O)C/N=C(/NC(=S)N(c2ccccc2)c2ccccc2)c2ccccc2)cc1	PRMT1 FP inh 28 | PRMT1 confirm 27
NC(=O)C1CCN(C2CC(=O)N(Cc3ccc(N4CCCC4=O)cc3)C2=O)CC1 (centres undefined)	PRMT1 FP inh 58 | PRMT1 confirm inactive
CCN(CC)C(=O)CSc1nc2c(sc(=S)n2-c2ccccc2)c(=O)n1Cc1ccco1	PRMT1 FP inh 24.9, PME-1 primary 63.1 | PRMT1 confirm inactive
Cn1c(SCn2nnc3ccccc3c2=O)nc2ccccc2c1=O	none (no result: SIAE primary, PRMT1 FP inh, TCR-CD3 inh)
CCCCn1c(=O)[nH]c2nc3cc(N)ccc3nc2c1=O	SIAE primary 31, PRMT1 FP inh 149, TCR-CD3 inh 21 | PRMT1 confirm 143 | SIAE confirm inactive
O=C1CCC(C(=O)Nc2cccc(S(=O)(=O)Nc3ccccc3F)c2)=NN1	SIAE primary 24, PRMT1 FP inh 31 (no result: PME-1 primary, Fam108B inh) | PRMT1 confirm inactive | SIAE confirm inactive
Cc1ccc2nc(-c3ccc(NC(=O)CSc4nnc(-c5ccccc5)n4Cc4ccco4)cc3)sc2c1	PRMT1 FP inh 25 (no result: PME-1 primary, Fam108B inh, TCR-CD3 inh, PAD4 FP inh) | PRMT1 confirm inactive
Oc1c(C=C2N=c3ccccc3=N2)sc(=S)n1-c1ccc(F)cc1	SIAE primary 18!, PRMT1 FP inh 41! | PRMT1 confirm inactive | SIAE confirm inactive
CCCCNC(=O)NS(=O)(=O)c1ccc(NC(=O)CSc2ncnc3scc(-c4ccc(C)cc4)c23)cc1	none (no result: PME-1 primary, Fam108B inh, TCR-CD3 inh, PAD4 FP inh)
CN1C2=N[C@@H](c3ccc(Br)cc3)CC(=O)N2/C(=C\c2ccccc2)[C@@H]1c1ccccc1	none (no result: PME-1 primary, Fam108B inh, TCR-CD3 inh, PAD4 FP inh)
O=C(Nc1nncs1)c1cc(-c2ccco2)nc2ccccc12	PRMT1 FP inh 36 (no result: PME-1 primary, Fam108B inh) | PRMT1 confirm inactive
COC[C@@H]1CCCN1c1ccc2c(c1)O[C@H]1CCN(C1)S2(=O)=O	none (no result: PME-1 primary, Fam108B inh, TCR-CD3 inh, PAD4 FP inh)
Cc1ccc(S(=O)(=O)/N=C2/NC(=O)/C(=C/c3ccc(Br)o3)S2)cc1	PRMT1 FP inh 56.4 | PRMT1 confirm inactive
CC1=C(C(=O)OCC(C)C)C(c2cc3c(cc2Br)OCO3)NC(=O)N1C (centres undefined)	none
COc1ccc(C(=O)CSc2nnc(-c3ccco3)c(-c3ccco3)n2)cc1	SIAE primary 19, PRMT1 FP inh 27 (no result: PME-1 primary, Fam108B inh, PAD4 FP inh) | PRMT1 confirm 74 | SIAE confirm inactive
CCOC(=O)/C=C/S(=O)(=O)c1ccc(NC(C)=O)cc1	PRMT1 FP inh 43.8 | PRMT1 confirm 35.1
C=CCN(c1nc(C)cc(OC)n1)S(=O)(=O)c1ccccc1	none
Cc1occc1-c1nnc(SCC(=O)NCc2ccc(Cl)cc2)n1-c1ccccc1	none (no result: PME-1 primary, Fam108B inh, TCR-CD3 inh, PAD4 FP inh)
Cc1cccc(-c2cccc3c4c([nH]c23)[C@@H]2C[C@H](N(C)C(=S)NCCc3ccccc3)[C@H]([C@H](C)O)CN2CC4)c1	none (no result: PME-1 primary, Fam108B inh, TCR-CD3 inh, PAD4 FP inh)
Cc1cc(C)nc(N2N=C(C(C)(C)C)CC2=O)n1	PRMT1 FP inh 41 | PRMT1 confirm inactive
Oc1ccc(Br)cc1C=Nc1ccc2c3c(cccc13)CC2	PRMT1 FP inh 55.7 | PRMT1 confirm inactive
COc1ccc(S[C@]2(C(=O)N3CCOCC3)CC(=O)N(S(=O)(=O)c3ccc(F)cc3)[C@@H]2c2ccc(OC)cc2)cc1	none (no result: PME-1 primary, Fam108B inh, TCR-CD3 inh, PAD4 FP inh)
COc1cccc(/C=C2/CCC(CN(C)C)C2=O)c1 (centres undefined)	PRMT1 FP inh 41.4 (no result: PME-1 primary, Fam108B inh, PAD4 FP inh) | PRMT1 confirm 70.6
CCOC(=O)C(=C1Nc2ccccc2N1)n1c(-c2ccco2)nc2ccccc21	SIAE primary 18, PRMT1 FP inh 29, TCR-CD3 inh 22 (no result: PME-1 primary, Fam108B inh, PAD4 FP inh) | PRMT1 confirm 88 | SIAE confirm inactive
COc1ccc(N2C(=O)CC(Cc3ccc(Br)cc3)C2=O)cc1 (centres undefined)	none
C(=N\Nc1nc(-c2cccnc2)nc2ccccc12)/c1ccccc1	none
Cc1ccccc1CN[C@@H]1CC[C@@]23CCCN2C(=O)CCC[C@H]3C1	none (no result: PME-1 primary, Fam108B inh, TCR-CD3 inh, PAD4 FP inh)
C=CCNC1CCC12CCC(c1ccccc1)CC2 (centres undefined)	none (no result: PME-1 primary, Fam108B inh, TCR-CD3 inh, PAD4 FP inh)
COc1ccc(N=c2scc(-c3ccc(OC)cc3)n2CCO)cc1	PRMT1 FP inh 35.9 | PRMT1 confirm inactive
CCOCC(=O)NC(=O)N1C[C@H]2CON(C)[C@H]2C[C@H]1c1ccc(OC)cc1	none (no result: PME-1 primary, Fam108B inh, TCR-CD3 inh, PAD4 FP inh)
COc1cc2c(cc1OC)C(c1ccccc1O)N(C1CC(=O)N(c3ccccc3)C1=O)CC2 (centres undefined)	PRMT1 FP inh 83 | PRMT1 confirm inactive
Oc1ccc(/C=N/N(c2ccccc2)c2ccccc2)cc1O	none
COc1ccccc1N(O)C1CC(=O)N(c2ccc(Br)cc2)C1=O (centres undefined)	SIAE primary 20, PRMT1 FP inh 42 | PRMT1 confirm 50 | SIAE confirm inactive
COCCn1c(C)cc(/C=C2/SC(=O)N(C(C)C(=O)OC)C2=O)c1C (centres undefined)	none

Screens (PubChem BioAssay)
